Measured values as given in PubChem BioAssay (NCI).
Compounds without any hit were thinned out: in the full panel of roughly 83,000, 20% have a hit.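 A percent growth of 40 corresponds to 60% growth inhibition; 0 means no net growth; -100 means all cells died. Active threshold: below 10.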 The source made the active and inactive calls.

Legend:
Assay in all cases: NCI-60 one-dose screen, 48 h (100 = growth as untreated, 0 = no growth, -100 = all killed)
Conditions in all cases: 10 µM unless noted
[1] = tested on: SR leukemia
[2] = tested on: RPMI-8226 leukemia
[3] = tested on: OVCAR-8 ovarian
[4] = tested on: OVCAR-4 ovarian
[5] = tested on: SK-OV-3 ovarian
[6] = tested on: IGROV1 ovarian
[7] = tested on: OVCAR-3 ovarian
[8] = tested on: HS 578T breast
[9] = tested on: NCI/ADR-RES ovarian
[10] = tested on: OVCAR-5 ovarian

Measured: growth

CCCCCCCCCCCCCCCCCC(=O)[O][Sn]([CH2]CCC)([CH2]CCC)[CH2]CCC
inactive: [1] 15.8%
active: [2] -30.8% | [3] -57% | [4] -98% | [5] -96.2% | [6] -88.7% | [7] -100% | [8] -8.64% | [9] -86.6%

ClCc1c(Cl)c(Cl)c(Cl)c(CCl)c1Cl
inactive: [2] 18.4% | [3] 49.5% | [5] 113% | [8] 89.3%
active: [1] 4.07% | [4] -66.2% | [6] 4.3% | [7] -94.5%

C=CC(=O)N1CN(C(=O)C=C)CN(C(=O)C=C)C1
inactive: [1] 25.3% | [2] 84.6% | [3] 62.4% | [6] 56.8% | [8] 71.8% | [9] 70.8%
active: [7] 4.76%

Clc1ccc(Cl)c(N=Cc2ccc3c(c2)OCO3)c1
inactive: [1] 114% | [2] 99.9% | [3] 97.8% | [10] 103% | [5] 105% | [6] 114% | [7] 115% | [8] 109% | [9] 106%

Nc1c(C(=O)Nc2ccccc2)sc2nc3c(cc12)C(=O)CCC3
active: [7] -19.4% | [9] -6.39%
inactive: [1] 21.9% | [2] 30.2% | [3] 39.9% | [5] 19.7% | [6] 36.4% | [8] 37.5%

CC1=CC(=O)OC1C/C=C(\C)CCC1[C@@]2(C)CCC[C@@](C)(C(=O)O)C2CC[C@@]1(C)O (stereo partly specified)
inactive: [1] 33.2% | [2] 24.3% | [3] 42.8% | [4] 75.5% | [5] 98.1% | [6] 107% | [7] 56% | [9] 91.8%

COc1ccc(/C=C/c2nc3ccccc3c(=O)n2-c2ccc(C#Cc3ccc(C(C)(C)C)cc3)cc2C)c(OC)c1
inactive: [1] 42% | [2] 52% | [3] 110% | [10] 120% | [5] 103% | [6] 109% | [7] 87.5% | [9] 105%

CC(C)[C@@]12C[C@@H](OC(=O)C3CO3)[C@@](C)(O1)[C@@H]1CC[C@@H](C)[C@H]1[C@@H]2OC(=O)/C=C/c1ccccc1 (stereo partly specified)
active: [8] -21.2%
inactive: [1] 74.6% | [2] 89.1% | [3] 22.4% | [4] 111% | [5] 76.9% | [6] 74.6% | [7] 90.4% | [9] 59.4%

COc1ccc(Oc2nc(Nc3ccc(N4CCOCC4)cc3)ncc2NC(=O)Nc2cccc(OC)c2)cc1
inactive: [1] 74.2% | [2] 56.8% | [3] 50.3% | [10] 103% | [5] 87% | [6] 76.2% | [7] 68.4% | [8] 60.5% | [9] 85.2%

Cc1ccccc1NC(=O)c1sc2nc3c(cc2c1N)C(=O)CCC3
active: [7] 4.33%
inactive: [1] 34.4% | [2] 67.2% | [3] 78.6% | [5] 22.1% | [6] 77% | [8] 25.8% | [9] 22.6%

COC(=O)C(Br)(C(=O)OC)C(Br)C(Br)C(Br)c1ccccc1 (stereo unspecified)
active: [7] -37%
inactive: [1] 47.6% | [2] 106% | [3] 73.1% | [4] 83.6% | [5] 102% | [6] 39.1% | [8] 114% | [9] 104%

ClCCn1cnc2c(SCc3ccccc3Cl)ncnc21
inactive: [3] 47.5% | [10] 69.6% | [5] 46.1% | [7] 35.9% | [8] 53.2% | [9] 54.6%
active: [1] -21.5% | [2] 7.3%

Cn1c(-c2ccccc2)cc(=O)n1-c1ccccc1
inactive: [1] 101% | [2] 96.5% | [3] 107% | [5] 110% | [6] 114% | [7] 124% | [8] 115% | [9] 112%

CC(C)(c1ccccc1)c1cc(O)c(C(C)(C)c2ccccc2)cc1O
active: [2] 9.65%
inactive: [1] 18.5% | [3] 45.6% | [10] 78.8% | [5] 43.1% | [6] 42.4% | [7] 38.9% | [8] 47.4% | [9] 43.7%

c1cn2cc(-c3ccc4ncn(C5CCCCC5)c4c3)nc(-c3ccc4c(c3)ncn4C3CCCCC3)c2n1
active: [1] 2.47% | [2] -37.9% | [3] -24.1% | [5] -71.9% | [6] -41.9% | [7] -85.2% | [8] 3.4% | [9] 1.11%

Cc1c(C(=O)Nc2ccccc2F)sc2c(=O)[nH]cnc12
inactive: [1] 28.5% | [2] 96.7% | [3] 97% | [10] 123% | [5] 97.5% | [6] 76.4% | [7] 93.7% | [8] 98.2% | [9] 66.2%

Cc1ccc(NC(=O)c2cc(NCc3cc(O)ccc3O)ccc2O)cc1
inactive: [1] 20.3% | [2] 20.2% | [3] 81.8% | [4] 89.1% | [5] 98.6% | [6] 97.9% | [7] 71% | [8] 86.4% | [9] 95.8%

CCCCCCCCOC(=O)C(C)OC(=O)OCCOCCOC(=O)OC(C)C(=O)OCCCCCCCC (stereo unspecified)
inactive: [1] 104% | [2] 98.7% | [3] 105% | [4] 117% | [5] 103% | [6] 104% | [7] 98.6% | [8] 102% | [9] 101%

O=[N+]([O-])c1ccc(Sc2nc(Cl)nc(NC3CCCC3)n2)cc1
active: [1] -28.3% [100 µM] | [2] -7.18% [100 µM] | [10] -90.5% [100 µM] | [4] -100% [100 µM] | [5] -100% [100 µM] | [6] -67.8% [100 µM] | [7] -100% [100 µM] | [9] -49.1% [100 µM]
inactive: [8] 11.7% [100 µM]

O=C(CCCCCCN1CC(=O)N2[C@@H](c3ccc(Cl)c(Cl)c3)c3[nH]c4ccccc4c3C[C@H]2C1=O)NO
inactive: [3] 50.3% | [10] 46.3% | [5] 73.6% | [7] 35.3% | [8] 64.8% | [9] 93.3%
active: [1] 7.56% | [2] 6.04% | [6] -10.5%

O=c1c2cc(Cl)ccc2oc2ccc(OCCCCCN3CCCCCC3)cc12
inactive: [1] 47.5% | [2] 60.3% | [3] 82.1% | [4] 91.8% | [5] 78.9% | [6] 90.6% | [7] 81.5% | [8] 83% | [9] 85.7%

COc1cc(/C=C\c2cc(/C=C\c3ccc(O)c(OC)c3)n(C(=O)Nc3ccc(C(F)(F)F)cc3)n2)ccc1O
inactive: [1] 13.2% | [4] 76.7% | [5] 66.1% | [6] 42.8% | [7] 13.8% | [8] 51.9% | [9] 51.7%
active: [2] -0.214% | [3] 0.433%

COc1cc(CN(CCC(O)N2CCCC2=O)Cc2ccc3c(c2)OCO3)cc(OC)c1OC (stereo unspecified)
inactive: [1] 86.3% | [2] 98.7% | [3] 100% | [4] 108% | [5] 102% | [6] 95% | [7] 105% | [8] 103% | [9] 103%

COC(=O)[C@@H](Cc1c[nH]c2ccccc12)NC(=O)/C=C/c1ccccc1
inactive: [1] 18.4% | [2] 14.3% | [3] 25.2% | [4] 63.1% | [6] 29.1%
active: [5] 2.1% | [7] -5.22% | [8] -13% | [9] 4.17%

COc1cc(NCCC2CCCCN2)c2ncccc2c1OC (stereo unspecified)
active: [6] 4.24% | [7] 4.97%
inactive: [1] 73.8% | [2] 68.2% | [3] 62.7% | [4] 36.8% | [5] 116% | [8] 86.6% | [9] 81.7%

CN(C)c1nc(-c2ccco2)n2nc(-c3ccc(Cl)cc3)cc2n1
inactive: [1] 52.7% | [2] 74.8% | [3] 50.8% | [5] 45.9% | [6] 55.8% | [7] 74.1% | [8] 65.1% | [9] 69%

CC1CCCN(CCCCOc2ccc(-c3ccc(C#N)cc3)cc2)C1 (stereo unspecified)
inactive: [1] 86.8% | [2] 71.1% | [3] 82.3% | [10] 97.1% | [5] 95.3% | [6] 107% | [7] 98.6% | [8] 87.4% | [9] 89.7%

C=CCOc1ccc2c(C)cc(=O)oc2c1
inactive: [1] 128% | [2] 93.8% | [3] 103% | [10] 113% | [5] 117% | [6] 113% | [7] 105% | [9] 104%

CC1(C)CN(CCNc2nccc(-c3c(-c4cccc(O)c4)nc4sccn34)n2)S(=O)(=O)N1
inactive: [1] 17.5% | [2] 96.1% | [3] 103% | [4] 70.9% | [5] 44.7% | [6] 38.5% | [7] 77.5% | [8] 71.6% | [9] 111%

Nc1nc(NC2CC2)cc(-c2cccc(Cl)c2Cl)n1
inactive: [1] 14.3% | [2] 74.2% | [3] 70% | [4] 73.4% | [5] 64.7% | [6] 65.6% | [7] 36.8% | [8] 64.7% | [9] 25%

Cc1ccc(C)c2c1SC1=NNC(Oc3ccc(Cl)cc3)=C(C#N)C(=N)N12
inactive: [1] 113% | [2] 98.7% | [3] 108% | [10] 111% | [5] 95.7% | [6] 87.8% | [7] 110% | [9] 105%
